# Data: PubChem BioAssay AID1159580 (chemical genetic matrix, 2015)
# The campaign covered roughly 5,500 compounds. About 2,000 (36%) were called active. About 18% were inconclusive and are not listed. This is one part of the list. Unmarked numbers belong to inactive results. Rule as the data show it: active = normalized growth mostly below about 0.91 (no sharp cut-off); inconclusive = no clear call, values can overlap the other calls; inactive = mostly above about 0.92.
# Experiment: chemical genetic growth profiling, strain panel (AID 1159580);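 also: tested at 20 µM; growth read once vehicle control cultures reached saturation at 30 °C; 1 = growth at the plate median or of vehicle wells; lower values mean less growth of the strain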
# Conditions: growth OD
structure (smiles),measurement,setting,value
COc1c(OC)c2occc2c2oc(=O)ccc12,normalized growth,"S. cerevisiae deletion strains, locus YJR066W, strain TOR1, active compounds read low",0.929
same,normalized growth,"S. cerevisiae deletion strains, locus YKL009W, strain mrt4, active compounds read low",0.957
same,normalized growth,"S. cerevisiae deletion strains, locus YKL068W, active compounds read low",0.978
same,normalized growth,"S. cerevisiae deletion strains, locus YKL085W, strain MDH1 (second series), active compounds read low",0.97
same,normalized growth,"S. cerevisiae deletion strains, locus YKL085W, strain MDH1, active compounds read low",0.97
same,normalized growth,"S. cerevisiae deletion strains, locus YKL160W, strain elf1, active compounds read low",0.942
same,normalized growth,"S. cerevisiae deletion strains, locus YKL190W, strain CNB1, active compounds read low",0.965
same,normalized growth,"S. cerevisiae deletion strains, locus YKR001C, strain vps1, active compounds read low",0.644 (active)
same,normalized growth,"S. cerevisiae deletion strains, locus YKR026C, strain gcn3, active compounds read low",0.967
same,normalized growth,"S. cerevisiae deletion strains, locus YKR091W, strain srl3, active compounds read low",0.985
same,normalized growth,"S. cerevisiae deletion strains, locus YLL001W, strain dnm1, active compounds read low",0.993
same,normalized growth,"S. cerevisiae deletion strains, locus YLL026W, active compounds read low",0.991
same,normalized growth,"S. cerevisiae deletion strains, locus YLL041C, strain sdh2, active compounds read low",0.975
same,normalized growth,"S. cerevisiae deletion strains, locus YLR027C, strain aat2, active compounds read low",0.964
same,normalized growth,"S. cerevisiae deletion strains, locus YLR039C, strain RIC1, active compounds read low",0.68
same,normalized growth,"S. cerevisiae deletion strains, locus YLR058C, strain SHM2, active compounds read low",0.96
same,normalized growth,"S. cerevisiae deletion strains, locus YLR102C, strain apc9, active compounds read low",0.983
same,normalized growth,"S. cerevisiae deletion strains, locus YLR113W, strain HOG1, active compounds read low",0.958
same,normalized growth,"S. cerevisiae deletion strains, locus YLR221C, strain rsa3, active compounds read low",0.952
same,normalized growth,"S. cerevisiae deletion strains, locus YLR258W, strain gsy2, active compounds read low",0.988
same,normalized growth,"S. cerevisiae deletion strains, locus YLR262C, strain YPT6 (second series), active compounds read low",0.939
same,normalized growth,"S. cerevisiae deletion strains, locus YLR262C, strain YPT6, active compounds read low",0.79
same,normalized growth,"S. cerevisiae deletion strains, locus YLR268W, strain sec22, active compounds read low",0.927
same,normalized growth,"S. cerevisiae deletion strains, locus YLR320W, strain mms22, active compounds read low",0.895
same,normalized growth,"S. cerevisiae deletion strains, locus YLR330W, strain CHS5, active compounds read low",0.939
same,normalized growth,"S. cerevisiae deletion strains, locus YLR342W, strain FKS1 (second series), active compounds read low",0.95
same,normalized growth,"S. cerevisiae deletion strains, locus YLR342W, strain FKS1, active compounds read low",0.992
same,normalized growth,"S. cerevisiae deletion strains, locus YLR357W, strain rsc2, active compounds read low",1.01
same,normalized growth,"S. cerevisiae deletion strains, locus YLR370C, strain arc18, active compounds read low",0.982
same,normalized growth,"S. cerevisiae deletion strains, locus YLR371W, strain rom2, active compounds read low",0.816 (active)
same,normalized growth,"S. cerevisiae deletion strains, locus YLR384C, strain iki3, active compounds read low",0.991
same,normalized growth,"S. cerevisiae deletion strains, locus YLR418C, strain cdc73, active compounds read low",0.754 (active)
same,normalized growth,"S. cerevisiae deletion strains, locus YML016C, strain PPZ1, active compounds read low",0.936
same,normalized growth,"S. cerevisiae deletion strains, locus YML032C, strain rad52, active compounds read low",0.915
same,normalized growth,"S. cerevisiae deletion strains, locus YML120C, strain ndi1, active compounds read low",0.948
same,normalized growth,"S. cerevisiae deletion strains, locus YML124C, strain tub3, active compounds read low",0.968
same,normalized growth,"S. cerevisiae deletion strains, locus YMR058W, strain fet3, active compounds read low",0.971
same,normalized growth,"S. cerevisiae deletion strains, locus YMR078C, strain ctf18, active compounds read low",0.955
same,normalized growth,"S. cerevisiae deletion strains, locus YMR125W, strain sto1, active compounds read low",1.01
same,normalized growth,"S. cerevisiae deletion strains, locus YMR129W, active compounds read low",0.986
same,normalized growth,"S. cerevisiae deletion strains, locus YMR205C, strain PFK2, active compounds read low",0.987
same,normalized growth,"S. cerevisiae deletion strains, locus YMR223W, strain ubp8, active compounds read low",0.933
same,normalized growth,"S. cerevisiae deletion strains, locus YMR231W, strain pep5, active compounds read low",0.987
same,normalized growth,"S. cerevisiae deletion strains, locus YMR263W, strain SAP30, active compounds read low",0.916
same,normalized growth,"S. cerevisiae deletion strains, locus YMR307W, strain GAS1, active compounds read low",0.816
same,normalized growth,"S. cerevisiae deletion strains, locus YNL067W, strain RPL9B, active compounds read low",0.941
same,normalized growth,"S. cerevisiae deletion strains, locus YNL071W, strain lat1, active compounds read low",0.929
same,normalized growth,"S. cerevisiae deletion strains, locus YNL183C, strain NPR1, active compounds read low",0.921
same,normalized growth,"S. cerevisiae deletion strains, locus YNL209W, strain ssb2, active compounds read low",0.976
same,normalized growth,"S. cerevisiae deletion strains, locus YNL233W, strain BNI4, active compounds read low",0.872
same,normalized growth,"S. cerevisiae deletion strains, locus YNL248C, strain rpa49, active compounds read low",0.906
same,normalized growth,"S. cerevisiae deletion strains, locus YNL250W, strain rad50, active compounds read low",0.989
same,normalized growth,"S. cerevisiae deletion strains, locus YNL271C, strain bni1, active compounds read low",0.965
same,normalized growth,"S. cerevisiae deletion strains, locus YNL298W, strain CLA4, active compounds read low",0.95
same,normalized growth,"S. cerevisiae deletion strains, locus YNL307C, strain MCK1, active compounds read low",0.859 (active)
same,normalized growth,"S. cerevisiae deletion strains, locus YNL322C, strain KRE1 (second series), active compounds read low",0.986
same,normalized growth,"S. cerevisiae deletion strains, locus YNL322C, strain KRE1, active compounds read low",0.973
same,normalized growth,"S. cerevisiae deletion strains, locus YNR049C, strain mso1, active compounds read low",0.985
same,normalized growth,"S. cerevisiae deletion strains, locus YNR052C, strain pop2, active compounds read low",0.948
same,normalized growth,"S. cerevisiae deletion strains, locus YOL012C, strain htz1",0.5
same,normalized growth,"S. cerevisiae deletion strains, locus YOL147C, strain pex11, active compounds read low",0.958
same,normalized growth,"S. cerevisiae deletion strains, locus YOR001W, strain rrp6, active compounds read low",0.936
same,normalized growth,"S. cerevisiae deletion strains, locus YOR061W, strain CKA2, active compounds read low",0.962
same,normalized growth,"S. cerevisiae deletion strains, locus YOR069W, strain VPS5, active compounds read low",0.968
same,normalized growth,"S. cerevisiae deletion strains, locus YOR070C, strain gyp1, active compounds read low",0.977
same,normalized growth,"S. cerevisiae deletion strains, locus YOR080W, strain dia2, active compounds read low",0.98
same,normalized growth,"S. cerevisiae deletion strains, locus YOR083W, strain WHI5, active compounds read low",0.908
same,normalized growth,"S. cerevisiae deletion strains, locus YOR106W, strain vam3, active compounds read low",0.946
same,normalized growth,"S. cerevisiae deletion strains, locus YOR136W, strain idh2, active compounds read low",0.995
same,normalized growth,"S. cerevisiae deletion strains, locus YOR144C, strain elg1, active compounds read low",0.954
same,normalized growth,"S. cerevisiae deletion strains, locus YOR184W, strain ser1, active compounds read low",0.859 (active)
same,normalized growth,"S. cerevisiae deletion strains, locus YOR231W, strain MKK1, active compounds read low",0.956
same,normalized growth,"S. cerevisiae deletion strains, locus YOR265W, strain rbl2, active compounds read low",0.985
same,normalized growth,"S. cerevisiae deletion strains, locus YOR270C, strain vph1, active compounds read low",0.857
same,normalized growth,"S. cerevisiae deletion strains, locus YOR290C, strain snf2, active compounds read low",0.944
same,normalized growth,"S. cerevisiae deletion strains, locus YOR316C, strain cot1, active compounds read low",0.985
same,normalized growth,"S. cerevisiae deletion strains, locus YPL051W, strain arl3, active compounds read low",0.933
same,normalized growth,"S. cerevisiae deletion strains, locus YPL055C, strain LGE1, active compounds read low",0.87
same,normalized growth,"S. cerevisiae deletion strains, locus YPL078C, strain atp4, active compounds read low",0.932
same,normalized growth,"S. cerevisiae deletion strains, locus YPL106C, strain sse1, active compounds read low",0.94
same,normalized growth,"S. cerevisiae deletion strains, locus YPL240C, strain hsp82, active compounds read low",0.958
same,normalized growth,"S. cerevisiae deletion strains, locus YPL241C, strain CIN2, active compounds read low",0.941
same,normalized growth,"S. cerevisiae deletion strains, locus YPL256C, strain CLN2, active compounds read low",0.973
same,normalized growth,"S. cerevisiae deletion strains, locus YPR119W, strain clb2, active compounds read low",0.98
same,normalized growth,"S. cerevisiae deletion strains, locus YPR141C, strain kar3, active compounds read low",0.985
same,normalized growth,"S. cerevisiae deletion strains, locus YPR163C, strain tif3, active compounds read low",0.917
same,normalized growth,"S. cerevisiae deletion strains, locus YPR167C, strain met16, active compounds read low",0.96
same,normalized growth,"S. cerevisiae deletion strains, strain wtn01, active compounds read low",0.957
same,normalized growth,"S. cerevisiae strains, strain wild type, active compounds read low",0.967
